Measured values published in PubChem BioAssay (EPA / NIEHS).
Calls of active or inactive are those of the source. The calls were made as follows: active = hit-call score of the fitted dose curve at least 0.9, where 1 is the maximum; inactive = score below 0.9.

Key:
[1] = ATG_CRE_CIS: Attagene CIS-FACTORIAL HepG2 Assay for human cAMP Responsive Element (CRE) binding protein 3 (AID 2282926); conditions: HepG2 CRE cis-reporter, Attagene multiplexed mRNA; actives raise or lower the signal
Procedure, shortened: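 HepG2 cells transiently transfected with a multiplexed reporter library (CRE-driven unit among them) were dosed for 24 h. Reporter mRNA was quantified by RT-PCR, fluorescent labelling, HpaI digestion and capillary electrophoresis, with bidirectional fitting against DMSO baseline.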

[2] = target: CCAAT/enhancer-binding protein beta (Homo sapiens) (UniProt P17676); assay: ATG_C_EBP_CIS: Attagene CIS-FACTORIAL HepG2 Assay for human CCAAT/Enhancer Binding Protein (C/EBP) beta (AID 2282927); conditions: HepG2 Attagene cis-factorial transcription factor reporter; actives raise or lower the signal
Chain of CCAAT/enhancer-binding protein beta (Homo sapiens) (P17676 whole entry, looked up): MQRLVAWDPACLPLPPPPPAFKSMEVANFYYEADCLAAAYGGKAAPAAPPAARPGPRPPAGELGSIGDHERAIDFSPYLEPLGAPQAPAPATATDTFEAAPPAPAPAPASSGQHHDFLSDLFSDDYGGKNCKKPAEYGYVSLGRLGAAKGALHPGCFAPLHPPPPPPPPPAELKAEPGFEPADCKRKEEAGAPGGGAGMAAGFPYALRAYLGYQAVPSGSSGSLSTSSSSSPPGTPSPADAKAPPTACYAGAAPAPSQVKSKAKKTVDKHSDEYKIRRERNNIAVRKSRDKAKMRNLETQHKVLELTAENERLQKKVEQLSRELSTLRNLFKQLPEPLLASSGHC
Procedure, shortened: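 HepG2, transient MRTU transfection, 24 h treatment. RT-PCR plus CE fluorescence; DMSO negative control, bidirectional fit.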

[3] = ATG_CMV_CIS: Attagene CIS-FACTORIAL HepG2 Assay for human CMV (Internal Marker) (AID 2282928); conditions: HepG2 CMV promoter reporter, transcription factor profiling; actives raise or lower the signal;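 also: endpoint acts as a background internal control marker rather than a target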
Procedure, shortened: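 After transient transfection of HepG2 with reporter transcription units driven by cis-regulatory promoters, cells receive test chemical for 24 h. Labeled reporter amplicons, digested with HpaI, are sized and quantified by capillary electrophoresis against DMSO.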

[4] = ATG_DR4_LXR_CIS: Attagene CIS-FACTORIAL HepG2 Assay for human Liver X Receptor (LXR), DR4 submotif (AID 2282929); conditions: HepG2 Attagene DR4 cis-reporter, mRNA transcription; actives raise or lower the signal
Procedure, shortened: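 Fluorescence intensity of labelled reporter cDNA fragments, separated by capillary electrophoresis, gives the signal. HepG2 cells bearing cis-regulated reporter constructs were treated 24 h; activity fitted bidirectionally relative to DMSO negative control.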

[5] = ATG_AP_2_CIS: Attagene CIS-FACTORIAL HepG2 Assay for human Activator Protein 2 (AP-2) (AID 2282932); conditions: HepG2 AP-2 cis-reporter, Attagene transcription factor profiling; actives raise or lower the signal
Procedure, shortened: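 Multiplexed mRNA reporter assay in HepG2: cis-regulated units report endogenous factor activity after 24 h treatment. Fluorescence from capillary electrophoresis of RT-PCR products gives the signal, with DMSO as baseline.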

[6] = ATG_E_Box_CIS: Attagene CIS-FACTORIAL HepG2 Assay for human Enhancer Box (E-box) (AID 2282936); conditions: HepG2 E-box cis-reporter transcription, actives raise or lower the signal
Procedure, shortened: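 First, HepG2 cells receive multiple cis-regulated reporter constructs by transient transfection. Next, chemicals are applied for 24 h. Finally, reporter mRNA is quantified via RT-PCR and capillary electrophoresis, with DMSO as baseline.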

[7] = ATG_EGR_CIS: Attagene CIS-FACTORIAL HepG2 Assay for human Early Growth Response 1 (EGR1) (AID 2282938); conditions: HepG2 Attagene CIS-FACTORIAL EGR reporter mRNA; actives raise or lower the signal
Procedure, shortened: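 Activity is taken as induction or loss of reporter mRNA versus DMSO, fitted bidirectionally. Transcripts from cis-regulated reporter units in transiently transfected HepG2 were measured after 24 h by RT-PCR with capillary electrophoresis.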

[8] = ATG_M_19_CIS: Attagene CIS-FACTORIAL HepG2 Assay for M19 Transcription Factor (Internal Marker) (AID 2282939); conditions: HepG2 Attagene CIS-FACTORIAL M19 internal marker reporter; actives raise or lower the signal
Procedure, shortened: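 Following a 24 h exposure, RNA from transfected HepG2 cells was reverse-transcribed, PCR-amplified with reporter-specific primers, end-labelled with 6-FAM and HpaI-digested before capillary separation. Values represent gain or loss versus DMSO.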

[9] = ATG_Ets_CIS: Attagene CIS-FACTORIAL HepG2 Assay for human Erythroblast Transformation Specific (ETS) (AID 2282941); conditions: HepG2 ETS cis-reporter transcription, actives raise or lower the signal
Procedure, shortened: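 Human HepG2 hepatoma cells were transiently transfected with promoter-driven reporter constructs and treated for 24 hours. Reporter transcripts were quantified by RT-PCR with fluorescent primer extension; bidirectional curve fitting used DMSO as reference.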

[10] = target: Hepatocyte nuclear factor 3-beta (Homo sapiens) (UniProt Q9Y261); assay: ATG_FoxA2_CIS: Attagene CIS-FACTORIAL HepG2 Assay for human Forkhead box A2 (FOXA2) (AID 2282942); conditions: HepG2 cis-reporter transcription factor activity, 24 h; actives raise or lower the signal
Chain of Hepatocyte nuclear factor 3-beta (Homo sapiens) (Q9Y261 whole entry, looked up): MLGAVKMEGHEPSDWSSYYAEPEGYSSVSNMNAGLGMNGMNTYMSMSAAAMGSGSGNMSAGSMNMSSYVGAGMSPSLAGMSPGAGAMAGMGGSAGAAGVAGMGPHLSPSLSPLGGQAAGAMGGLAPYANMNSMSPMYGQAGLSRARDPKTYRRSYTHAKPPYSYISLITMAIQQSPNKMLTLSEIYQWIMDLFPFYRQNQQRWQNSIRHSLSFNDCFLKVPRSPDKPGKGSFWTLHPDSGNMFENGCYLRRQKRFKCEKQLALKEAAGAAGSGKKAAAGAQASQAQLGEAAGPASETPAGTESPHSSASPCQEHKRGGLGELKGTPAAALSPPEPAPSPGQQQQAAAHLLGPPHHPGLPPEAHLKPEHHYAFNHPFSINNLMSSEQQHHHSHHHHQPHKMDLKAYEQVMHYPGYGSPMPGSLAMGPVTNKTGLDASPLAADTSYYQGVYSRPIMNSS
Procedure, shortened: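 Reporter transcript induction is measured by fluorescence after capillary electrophoresis of RT-PCR products from HepG2 cells exposed 24 h. Cis-regulated reporter units report endogenous factor activity; curves fitted both directions against DMSO.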

[11] = ATG_FoxO_CIS: Attagene CIS-FACTORIAL HepG2 Assay for human Forkhead box O (FoxO) (AID 2282943); conditions: HepG2 Attagene cis-reporter, FoxO element, mRNA; actives raise or lower the signal
Procedure, shortened: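 Transfected HepG2 reporter cells exposed to test chemical for 24 h; reporter RNA measured by reverse transcription, PCR and fluorescent capillary electrophoresis; curves fitted for increases and decreases against DMSO.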

[12] = ATG_GATA_CIS: Attagene CIS-FACTORIAL HepG2 Assay for human GATA Binding Protein (AID 2282944); conditions: HepG2 GATA cis-element reporter, Attagene multiplex mRNA; actives raise or lower the signal
Procedure, shortened: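 DMSO serves as negative control and baseline for bidirectional fitting of reporter mRNA changes. HepG2 cells bearing transiently transfected cis-promoter reporters were exposed 24 h; transcripts detected via RT-PCR and capillary electrophoresis.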

[13] = ATG_M_32_CIS: Attagene CIS-FACTORIAL HepG2 Assay for M32 Transcription Factor (Internal Marker) (AID 2282949); conditions: HepG2 Attagene cis-factorial M32 reporter, mRNA; actives raise or lower the signal;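 also: background control marker of the multiplexed CIS panel rather than a real target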
Procedure, shortened: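 Internal background marker read-out: RT-PCR/capillary electrophoresis fluorescence of reporter transcripts from transiently transfected HepG2 cells after 24 h chemical exposure. Activity fitted bidirectionally relative to DMSO negative control.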

[14] = ATG_M_06_CIS: Attagene CIS-FACTORIAL HepG2 Assay for M06 Transcription Factor (Internal Marker) (AID 2282950); conditions: HepG2 Attagene CIS-FACTORIAL M06 internal marker reporter; actives raise or lower the signal
Procedure, shortened: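 Fluorescence-labelled RT-PCR products from cis-promoter reporter units, cut with HpaI and resolved by capillary electrophoresis, give the signal. Cells are human HepG2, dosed for 24 h. Serves as background control, fitted relative to DMSO.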

[15] = ATG_PXRE_CIS: Attagene CIS-FACTORIAL HepG2 Assay for human Pregnane X Receptor Element (PXRE) (AID 2282957); conditions: HepG2 Attagene CIS-FACTORIAL PXRE reporter, mRNA; actives raise or lower the signal
Procedure, shortened: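 HepG2 cells transiently transfected with cis-regulated multiple reporter transcription units; endogenous factor activity measured as reporter mRNA 24 h after dosing. RT-PCR, fluorescent primer extension, HpaI digestion, capillary electrophoresis; bidirectional fit versus DMSO baseline.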

[16] = ATG_Sox_CIS: Attagene CIS-FACTORIAL HepG2 Assay for human SRY-box transcription factor (SOX) (AID 2282960); conditions: HepG2 Attagene cis-factorial SOX reporter, mRNA; actives raise or lower the signal
Procedure, shortened: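 Measures mRNA induction of a SOX1-associated reporter in HepG2 after 24 h dosing. Fluorescently labelled RT-PCR fragments are separated by capillary electrophoresis, and gain or loss relative to DMSO control is fitted.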

[17] = target: Transcription factor Sp1 (Homo sapiens) (UniProt P08047); assay: ATG_Sp1_CIS: Attagene CIS-FACTORIAL HepG2 Assay for human Specificity Protein 1 (Sp1) (AID 2282961); conditions: HepG2 Sp1 cis-reporter transcription, actives raise or lower the signal
Chain of Transcription factor Sp1 (Homo sapiens) (P08047 whole entry, looked up): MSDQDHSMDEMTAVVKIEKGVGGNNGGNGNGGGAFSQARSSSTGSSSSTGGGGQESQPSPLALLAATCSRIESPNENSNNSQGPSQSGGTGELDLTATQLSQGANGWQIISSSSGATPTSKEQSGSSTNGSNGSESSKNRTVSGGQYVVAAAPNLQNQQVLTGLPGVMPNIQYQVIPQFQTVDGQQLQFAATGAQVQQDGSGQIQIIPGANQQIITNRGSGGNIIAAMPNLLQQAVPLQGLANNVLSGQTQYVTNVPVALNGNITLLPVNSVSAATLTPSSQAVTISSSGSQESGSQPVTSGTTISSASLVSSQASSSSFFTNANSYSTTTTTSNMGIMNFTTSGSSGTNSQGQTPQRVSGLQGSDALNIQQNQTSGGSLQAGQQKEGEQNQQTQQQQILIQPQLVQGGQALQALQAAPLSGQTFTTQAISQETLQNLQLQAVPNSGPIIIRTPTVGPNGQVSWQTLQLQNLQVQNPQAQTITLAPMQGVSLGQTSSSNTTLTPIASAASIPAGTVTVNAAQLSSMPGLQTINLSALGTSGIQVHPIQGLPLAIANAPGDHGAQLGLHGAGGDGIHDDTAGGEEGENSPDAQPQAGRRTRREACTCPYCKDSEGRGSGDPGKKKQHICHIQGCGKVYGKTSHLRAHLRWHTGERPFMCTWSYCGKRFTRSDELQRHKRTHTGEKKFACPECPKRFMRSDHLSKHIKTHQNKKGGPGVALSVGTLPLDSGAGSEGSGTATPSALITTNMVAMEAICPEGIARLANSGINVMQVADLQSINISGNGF
Procedure, shortened: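 Cells: HepG2, transiently transfected with cis-regulated multiplexed reporters. Exposure: 24 h. Detection: reporter transcripts amplified, fluorescently labeled, restriction-digested and sized by capillary electrophoresis. Analysis: bidirectional fit relative to DMSO.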

[18] = ATG_SREBP_CIS: Attagene CIS-FACTORIAL HepG2 Assay for human Sterol Regulatory Element Binding (SREBP) (AID 2282962); conditions: HepG2 Attagene cis-factorial SREBP reporter, mRNA; actives raise or lower the signal
Procedure, shortened: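 mRNA induction of transfected cis-promoter reporters in HepG2 cells, 24 h post-dose. Detection: RT-PCR with 6-FAM-labelled products, HpaI digest, capillary electrophoresis. DMSO served as negative control and baseline.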

[19] = target: Signal transducer and activator of transcription 3 (Homo sapiens) (UniProt P40763); assay: ATG_STAT3_CIS: Attagene CIS-FACTORIAL HepG2 Assay for human Signal Transducer and Activator of Transcription 3 (STAT3) (AID 2282963); conditions: HepG2, Attagene cis-factorial STAT3 reporter transcription; actives raise or lower the signal
Chain of Signal transducer and activator of transcription 3 (Homo sapiens) (P40763 whole entry, looked up): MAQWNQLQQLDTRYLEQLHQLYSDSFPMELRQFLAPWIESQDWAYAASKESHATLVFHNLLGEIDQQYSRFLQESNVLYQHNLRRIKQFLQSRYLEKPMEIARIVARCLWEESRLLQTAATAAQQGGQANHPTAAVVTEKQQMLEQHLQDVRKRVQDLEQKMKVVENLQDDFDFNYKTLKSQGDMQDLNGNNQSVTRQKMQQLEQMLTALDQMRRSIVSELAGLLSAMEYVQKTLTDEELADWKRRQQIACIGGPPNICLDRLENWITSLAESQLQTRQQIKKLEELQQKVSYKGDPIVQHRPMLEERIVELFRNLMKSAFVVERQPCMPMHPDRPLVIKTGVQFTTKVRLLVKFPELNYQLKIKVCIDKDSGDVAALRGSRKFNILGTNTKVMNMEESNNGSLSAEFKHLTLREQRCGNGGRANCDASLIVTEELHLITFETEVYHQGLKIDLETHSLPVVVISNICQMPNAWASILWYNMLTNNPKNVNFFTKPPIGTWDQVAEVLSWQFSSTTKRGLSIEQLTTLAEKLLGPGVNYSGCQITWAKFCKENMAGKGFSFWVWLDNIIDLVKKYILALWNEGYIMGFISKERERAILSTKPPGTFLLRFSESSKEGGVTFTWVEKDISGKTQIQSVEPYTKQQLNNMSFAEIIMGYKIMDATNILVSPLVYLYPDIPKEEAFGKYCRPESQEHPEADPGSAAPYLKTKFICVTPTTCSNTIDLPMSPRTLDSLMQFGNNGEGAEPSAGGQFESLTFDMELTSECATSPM
Procedure, shortened: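 Values derive from bidirectional fits relative to DMSO of reporter mRNA levels, measured by RT-PCR with capillary electrophoresis, in HepG2 cells carrying transiently transfected cis-regulated reporter units and exposed 24 h.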

Measured: AC50

CC=Cc1ccc2c(c1)OCO2
inactive: [1] | [2] | [3] | [4] | [5] | [6] | [7] | [8] | [9] | [10] | [11] | [12] | [13] | [14] | [15] | [16] | [17] | [18] | [19]

[N-]=[N+]=CC(=O)OC[C@H](N)C(=O)O
inactive: [1] | [2] | [3] | [4] | [5] | [6] | [7] | [8] | [9] | [10] | [11] | [12] | [13] | [14] | [16] | [17] | [18] | [19]
active: [15] 26 µM

C=CC(=O)OCCO
inactive: [3] | [5] | [6] | [8] | [9] | [10] | [11] | [12] | [13] | [14] | [15] | [16] | [19]
active: [1] 116 µM | [2] 123 µM | [4] 123 µM | [7] 116 µM | [17] 156 µM | [18] 172 µM

ClCC(Cl)Cl
inactive: [1] | [2] | [3] | [4] | [5] | [6] | [7] | [8] | [9] | [10] | [11] | [12] | [13] | [14] | [15] | [16] | [17] | [18] | [19]

CC(C)(C)C(=O)CCl
active: [4] 55.2 µM | [6] 45.2 µM
inactive: [1] | [2] | [3] | [5] | [7] | [8] | [9] | [10] | [11] | [12] | [13] | [14] | [15] | [16] | [17] | [18] | [19]
